The record followed here is PubChem BioAssay (NCATS).

Results filed as inconclusive are left out. Active and inactive are the calls of the source. Calls come from the whole dose curve; as a rule, active = well fitted inhibition curve with a large enough effect; inconclusive = small, poorly fitted or top-dose-only effect; inactive = no such curve, though single readings can be large or run the other way.
Potency is the fitted concentration of half-maximal effect.

Chain of Furin (Homo sapiens) (P09958 whole entry, looked up): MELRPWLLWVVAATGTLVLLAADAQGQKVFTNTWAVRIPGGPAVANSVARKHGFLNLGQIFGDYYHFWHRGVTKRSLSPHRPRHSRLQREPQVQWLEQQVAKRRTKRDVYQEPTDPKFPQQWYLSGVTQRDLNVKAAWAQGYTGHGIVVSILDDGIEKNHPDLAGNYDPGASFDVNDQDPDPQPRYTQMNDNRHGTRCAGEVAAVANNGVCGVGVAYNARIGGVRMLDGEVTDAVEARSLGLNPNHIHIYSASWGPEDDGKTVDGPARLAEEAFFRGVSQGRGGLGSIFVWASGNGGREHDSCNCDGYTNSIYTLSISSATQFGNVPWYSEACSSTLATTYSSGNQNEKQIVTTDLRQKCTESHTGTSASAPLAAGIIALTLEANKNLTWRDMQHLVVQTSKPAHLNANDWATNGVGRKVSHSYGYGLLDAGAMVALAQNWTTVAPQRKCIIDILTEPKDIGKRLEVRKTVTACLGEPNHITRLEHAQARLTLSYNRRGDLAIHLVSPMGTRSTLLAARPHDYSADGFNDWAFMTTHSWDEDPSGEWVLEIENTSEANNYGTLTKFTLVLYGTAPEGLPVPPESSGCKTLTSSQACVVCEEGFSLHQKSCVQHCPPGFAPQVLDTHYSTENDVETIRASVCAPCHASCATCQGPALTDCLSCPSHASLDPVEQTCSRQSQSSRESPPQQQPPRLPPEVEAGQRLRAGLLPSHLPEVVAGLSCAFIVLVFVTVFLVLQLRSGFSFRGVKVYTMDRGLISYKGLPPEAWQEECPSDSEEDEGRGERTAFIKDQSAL

The target in the assay is Furin (Homo sapiens) (UniProt P09958). The assay is described as follows: Furin counterscreen qHTS for Zika virus inhibitors (AID 1347149).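 For activity change, negative = inhibition: fluorescence gain from furin cutting a BOC-RVRR-AMC peptide substrate over 15 min; top concentration of the series differs between compounds.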 Note: nearly all actives have a fitted effect of over 70% in size. The following applies: furin enzymatic counterscreen, fluorogenic substrate; series mostly up to 114 µM; activity change, negative = inhibition: at the top concentration. The source says:
Avindra Nath, Ph.D., National Institute of Neurological Disorders and Stroke (NINDS), Bethesda, MD
Radhakrishnan Padmanabhan, Ph.D., Georgetown University (GU), Washington D.C.
Zika Virus causes congenital defects, including microcephaly and is associated with Guillain-Barre syndrome, eningoencephalitis and myelitis in infected adult. […] Using a target-based approach, we hope to establish a screening paradigm to uncover novel, cell-active NS2B-NS3 protease (Zika Virus) specific inhibitors from NCATS' collection of small molecules using qHTS.
Four assay panel was created to identify potential Zika Virus inhibitors. Namely, (1) GU unlinked NS2B-NS3 AMC tagged protease qHTS, (2) GU unlinked NS2B-NS3 Rhodamine tagged protease qHTS, (3) NINDS linked NS2B-NS3 AMC tagged protease qHTS, (4) NINDS linked NS2B-NS3 Rhodamine tagged protease qHTS. Active compounds were re-acquired and re-screened to confirm inhibition. Inhibitors were further screened against various confirmatory and counterscreens in dose response format.
Early Translation Branch (ETB)
National Center for Advancing Translational Sciences (NCATS), Rockville, MD
National Institute of Health (NIH), Bethesda, Maryland
1536-well Furin BOC-RVRR-AMC Protocol:
Human recombinant Furin Serine Protease was purchased from Peprotech (catalog #450-47; full length; Rocky Hill, NJ). Briefly, 3 microL of enzyme (final concentrations of 5 nM), in assay buffer (100 mM HEPES pH 7.0, 1 mM CaCl2 with 0.01% Triton X-100) were dispensed into a 1,536-well solid-bottom black plate (Greiner Bio One, Monroe, NC). Twenty-three nL of compounds (final concentration range 7.28 nM to 114 microM) or control Furin Inhibitor I (Dec-RVKR-CMK; final concentration range 0.248 nM to 8.12 microM) were transferred via Wako Pin-tool (Wako Automation, Richmond, VA). Samples were incubated (RT, protected from light) for 15 minutes followed by a 1 microL substrate addition of BOC-RVRR-AMC (final concentration of 2 microM; Km = ~15 muM90). Plates were then read immediately on a ViewLux High-throughput CCD imager (PerkinElmer, Waltham, MA) equipped with standard UV fluorescence optics (340(30) nm excitation, 450(20) nm emission), then incubated (37C, protected from light) for 15 or 30 minutes (~9% conversion). The change in fluorescence intensity over the 15-minute reaction period was normalized against no-inhibitor and no-enzyme controls and the resulting percent inhibition data were fitted to a 4-parameter Hill equation. Furin Inhibitor I was used as intraplate control.
Turning to `Cc1noc(-c2ccc(-c3ccc(CC(=O)O)cc3)cc2)c1NC(=O)O[C@H](C)c1ccccc1Cl`, the Potency is 69.8 µM (active).
Same read-out and setting: the same measure for `CCCCCc1ccc(/C=C/C(=O)Nc2cc(Cl)ccc2C(=O)O)cc1`: 39.3 µM (active).
Take `N#Cc1ccc(N2N=C3c4ccc(C(=O)O)cc4CC[C@@H]3[C@@H]2C2CCCC2)cc1Cl`: the “activity change, negative = inhibition” value was 949% (inactive).
For `COc1ccc(-c2ccccc2)cc1NS(=O)(=O)c1cc(Cl)cc(Cl)c1O`, the Potency was 30.4 µM (active).
Same read-out and setting: the same measure for `O=C(O)c1cc(N(Cc2ccc(C3CCCCC3)cc2)C(=O)c2ccc(Oc3ccccc3)cc2)ccc1O`: 15.6 µM (active).
On the same count and under the same terms, as for `CC#C[C@@H](CC(=O)O)c1ccc(OCc2cccc(-c3ccc(C(F)(F)F)cc3)c2)cc1`, the figure is 24.1 µM (active).
In the case of `CC#C[C@@H](CC(=O)O)c1ccc(OCc2ccc(CN3CCC4(C=Cc5ccccc54)CC3)s2)cc1`, the “activity change, negative = inhibition” value was -9.43% (inactive).
Turning to `O=C(O)c1cccc(-c2ccc(-c3cn(C(=O)N4CCCCC4Cc4ccccc4)nn3)cc2)c1` (stereo not given), the Potency is 55.5 µM (active).
In the case of `CC(O)(C(=O)O)C1CCC2(C)C1CCC1(C)C2CCC2C3(C)CCC(O)C(C)(COC4OC(CO)C(O)C(O)C4O)C3CCC21C` (stereo not given), the “activity change, negative = inhibition” value is 18.6% [at 36.2 µM] (inactive).
For `CC(C)C[C@H](C(=O)O)c1cc(-c2ccc(C(F)(F)F)cc2)cc(-c2ccc(C(F)(F)F)cc2)c1`, the Potency was 17.5 µM (active).
For the compound `O=C(Nc1ccc(-c2ccc(Cl)c(Cl)c2)cc1)C1=C(O)c2ccccc2S(=O)(=O)N1`, the “activity change, negative = inhibition” value is 94.2% (inactive).
As for `Oc1cccc(-c2c3nc(c(-c4cccc(O)c4)c4ccc([nH]4)c(-c4cccc(O)c4)c4nc(c(-c5cccc(O)c5)c5ccc2[nH]5)CC4)C=C3)c1`, the “activity change, negative = inhibition” value is 11.3% (inactive).
Still for that read-out and setting: as for `CCC(CC)(NC(=O)C(C)C)C(=O)N[C@@H](CCCN=C(N)N)C(=O)NC1(C(=O)NC(c2ccc(F)cc2)c2ccc(F)cc2)CCCC1`, the figure is 0.371% [at 57.5 µM] (inactive).
As for `O=C(Nc1ccc(/C=C/c2ccc(NC(=O)c3cc(S(=O)(=O)O)c4cccnc4c3O)cc2S(=O)(=O)O)c(S(=O)(=O)O)c1)c1cc(S(=O)(=O)O)c2cccnc2c1O`, the Potency is 46.9 µM (active).
The same measure, in the same setting: the same measure for `CCCCCCCOc1cc2c(cc1/C(C)=C/c1ccc(C(=O)O)cc1)C(C)(C)CCS2(=O)=O`: 55.5 µM (active).
